From PubChem BioAssay
Pf growth 96h: inhibits malaria parasite growth, 96 h; P. falciparum luciferase reporter growth, 96 h; actives 6.9% (n = 320,000); Potency, µM (doses to about 28.7 µM), without a hit: at the top dose activity change, negative = inhibition, actives largely listed as inhibitors
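Delayed-death screen, second-generation endpoint: infected erythrocytes, 2% hematocrit, 0.05% parasitemia final; 96 hours at 37 C, 5% CO2; luciferase detection reagent; luminescence decrease equals reduced growth.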
Pf growth 48h: inhibits P. falciparum growth in the first generation, 48 h | P. falciparum luciferase growth in erythrocytes, 48 h | Potency, µM (top dose mostly 28.7 µM), inactives show at the top dose activity change, negative = inhibition, actives largely listed as inhibitors | actives 5.9% (n = 310,000) | AID 504832
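A one-generation exposure of luciferase-tagged malaria parasites in RPMI 1640/Albumax erythrocyte culture, 37 C and 5% CO2. Inhibition is inferred from decreased luminescence after adding detection reagent.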
AMA1-RON2 inh: AMA1-RON2 (P. falciparum) interaction inhibition; AlphaScreen AMA1-biotinylated RON2 peptide binding; Potency, µM (highest dose often 58.2 µM), inactives show at the highest dose activity change, negative = inhibition, usual class: inhibitors; actives 0.2% (n = 360,000); AID 720542;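 further: 0% = vehicle wells and -100% = peptide control; nearly all actives have a fitted effect of over 45% in size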
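AMA1 (3D7) with his tag at 25 nM final met compounds first, then biotinylated RON2 peptide at 25 nM; detection used donor plus acceptor beads, 10 µg/mL apiece, read by AlphaScreen after 30 min at room temperature.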
HCV inhibitor: HCV inhibition | Potency, µM (doses to about 41.8 µM), for the others: top-dose activity change, negative = inhibition, most hits filed as inhibitors | actives 3.4% (n = 340,000) | Huh7.5.1 HCVcc-Cre infection, luciferase reporter, 44 h
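1,000 cells/well; 4 h culture; + compound; + HCVcc-Cre (~0.5 moi); 44 h; luciferase substrate, RT 15 min; read 15 sec.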
Numbers without * were called inactive; [ ] = dose if it differs, or a comment. Only some compounds are listed: those with a hit (about 11% of all), similar ones and a draw of the others. The call rests on the fitted dose curve; in most records, active means well fitted curve in the direction sought with a large enough effect; inconclusive means small, poorly fitted or top-dose-only effect, or another doubt; inactive means no such curve, though single readings can be large; an effect the other way counts as inactive or inconclusive. Unless noted, on the % scale 0 is the no-effect control and ±100 the full control effect; potency means the concentration at half of the fitted maximal effect.

Screening COc1ccccc1N1CCN(CCCNC(=O)C2CCCN(c3ncnc4c3nc3n4CCCCC3)C2)CC1 (stereo not drawn) returned Pf growth 96h inconclusive, Pf growth 48h inconclusive, AMA1-RON2 inh -2% and HCV inhibitor 13µM*.
CCCCCCCCCCOCC(O)CN (stereo not drawn) was read as Pf growth 96h 12µM* and Pf growth 48h inconclusive.
CCOc1ccc(NC(=O)C[n+]2ccc(N(C)C)cc2)cc1 was read as Pf growth 96h inconclusive, Pf growth 48h 0.66µM*, AMA1-RON2 inh -5% and HCV inhibitor 13%.
CN(c1ccccc1)S(=O)(=O)c1cccc(C(=O)NCCc2c[nH]c3ccccc23)c1 was read as AMA1-RON2 inh -9% and HCV inhibitor 10µM*.
For COC(=O)c1cc(C(=O)Nc2ccc(S(N)(=O)=O)cc2)cc([N+](=O)[O-])c1 the results were Pf growth 96h 12%, Pf growth 48h 10%, AMA1-RON2 inh -10% and HCV inhibitor -28%.
Screening O=C(NC(=S)NCc1ccccc1)c1cccc([N+](=O)[O-])c1 returned Pf growth 96h 116%, Pf growth 48h 0%, AMA1-RON2 inh 30% and HCV inhibitor 0%.
For Cc1cc(/C([O-])=C(/C(=S)Nc2ccccc2)[n+]2ccccc2)c(C)n1-c1ccccc1 the results were Pf growth 96h inconclusive, AMA1-RON2 inh 8% and HCV inhibitor -20%.
CC(=O)N1CCc2cc(S(=O)(=O)CCC(=O)N(C)Cc3ccco3)ccc21 was read as Pf growth 96h 8%, Pf growth 48h -22%, AMA1-RON2 inh -2% and HCV inhibitor 9%.
For COc1ccc(C(=O)CN2C(=O)c3ccccc3S2(=O)=O)cc1 the results were Pf growth 96h 76%, Pf growth 48h 7.4µM*, AMA1-RON2 inh 2% and HCV inhibitor 2%.
`O=C(Nc1ccc(Cl)cc1)c1ccc(-n2cncn2)c([N+](=O)[O-])c1` gave Pf growth 96h inconclusive, Pf growth 48h inconclusive, AMA1-RON2 inh -19% and HCV inhibitor -1%.
`C=C1C(=O)O[C@@H]2[C@H]1[C@@H](OC(=O)/C(C)=C/C)C/C(C)=C\C(=O)/C=C(\C)[C@@H]2O` gave Pf growth 96h inconclusive, Pf growth 48h inconclusive, AMA1-RON2 inh 3% and HCV inhibitor 11µM*.
Screening Cc1ccc(S(=O)(=O)N2CCC(=O)N(C(COCc3cccc(Cl)c3)Cc3ccccc3)CC2)cc1 (stereo not drawn) returned Pf growth 96h 10µM*, Pf growth 48h 8.3µM*, AMA1-RON2 inh -17% and HCV inhibitor inconclusive.
NC(=O)c1nsc(C(=O)N(Cc2cccnc2)C(C(=O)NCc2ccc(F)cc2)c2ccc(O)cc2)c1N (stereo not drawn) was read as Pf growth 96h 18%, Pf growth 48h inconclusive, AMA1-RON2 inh 15% and HCV inhibitor -25%.
For COc1ccc(N2C3=C(CC4=C2CC(C)(C)CC4=O)C(=O)CC(C)(C)C3)cc1 the results were Pf growth 96h 13µM*, Pf growth 48h 9.3µM*, AMA1-RON2 inh -6% and HCV inhibitor inconclusive.
Cc1ccc(C(=O)C(C(=O)/C=C/c2ccccc2)=C2SCCCS2)cc1 was read as Pf growth 96h 9.3µM*, Pf growth 48h 5.2µM*, AMA1-RON2 inh -28% and HCV inhibitor inconclusive.
`CC(C)(C)OC(=O)N1CCC(NC(=O)c2ncn(Cc3ccccc3)c2C(=O)NC2CCN(C(=O)OC(C)(C)C)CC2)CC1` gave Pf growth 96h inconclusive, Pf growth 48h 5.2µM*, AMA1-RON2 inh -8% and HCV inhibitor -20%.
Screening Cc1ccc(Cc2c(-c3ccc(F)cc3)nc3cc(C)ccn23)cc1 returned AMA1-RON2 inh -26%.
Screening CCC(C)NC(=O)c1c(N)n(/N=C/c2ccccn2)c2nc3ccccc3nc12 (stereo not drawn) returned Pf growth 96h 7%, Pf growth 48h -1%, AMA1-RON2 inh 29% and HCV inhibitor inconclusive.
`CC(=O)c1ccc(NC(=O)Nc2ccc([N+](=O)[O-])cc2)cc1` gave Pf growth 96h inconclusive, Pf growth 48h -9%, AMA1-RON2 inh 2% and HCV inhibitor 8%.
`COc1ccccc1N(C)S(=O)(=O)c1ccc(C)c(C(=O)Nc2nccs2)c1` gave Pf growth 96h inconclusive, Pf growth 48h 12µM*, AMA1-RON2 inh 29% and HCV inhibitor -13%.
Screening Cc1ccc(C(=O)c2oc3ccccc3c2NC(=O)c2cc(-c3ccccc3O)n[nH]2)cc1 returned Pf growth 96h 0.59µM*, Pf growth 48h 1.5µM*, AMA1-RON2 inh 11%[2.32 µM] and HCV inhibitor 5%.
O=C(N/N=C/c1c(-c2ccccc2)[nH]c2ccccc12)c1cccnc1 was read as Pf growth 96h inconclusive, Pf growth 48h inconclusive, AMA1-RON2 inh 33% and HCV inhibitor 10µM*.
CCN(Cc1ccccc1)C(=O)CN1C(=O)COc2ccc(S(=O)(=O)N3CCCCCC3)cc21 was read as Pf growth 96h inconclusive, Pf growth 48h 10µM*, AMA1-RON2 inh -10% and HCV inhibitor -11%.
Screening COc1ccc2[nH]c(=O)c(CN(C(C)=O)c3cc(C)ccc3C)cc2c1 returned AMA1-RON2 inh 4%.
`COc1nnc(-c2ccc(C)c(S(=O)(=O)NCC3CCCO3)c2)c2ccccc12` (stereo not drawn) gave Pf growth 96h -5%, Pf growth 48h inconclusive, AMA1-RON2 inh -2% and HCV inhibitor -14%.
For Cc1ccc(C)c(NC(=S)Nc2cccnc2)c1 the results were Pf growth 96h 5%, Pf growth 48h -8%, AMA1-RON2 inh -12% and HCV inhibitor 5%.
Screening COCCN(C(=O)c1ccccc1)c1nc(-c2ccc(OC)cc2)cs1 returned Pf growth 96h inconclusive, Pf growth 48h inconclusive, AMA1-RON2 inh -6% and HCV inhibitor -4%.
Screening CCC(C)c1ccccc1NC(=O)CN1CCN(C/C=C/c2ccccc2)CC1 (stereo not drawn) returned Pf growth 96h 13µM*, Pf growth 48h inconclusive, AMA1-RON2 inh -15% and HCV inhibitor -12%.
`O=c1c2ccccc2sn1-c1cc(S(=O)(=O)N2CCOCC2)ccc1N1CCOCC1` gave Pf growth 96h 10%, Pf growth 48h 3.7µM*, AMA1-RON2 inh 16% and HCV inhibitor inconclusive.
`CCOc1ccccc1NC(=O)Nc1cccc(S(N)(=O)=O)c1` gave Pf growth 96h 21%, Pf growth 48h 43%, AMA1-RON2 inh 2% and HCV inhibitor 32µM*.
`CCOC(=O)c1ccc2c(c1)nc(COc1ccc(OC)cc1)n2CC` gave Pf growth 96h 9.3µM*, AMA1-RON2 inh 5% and HCV inhibitor inconclusive.
Screening CCCNC(=O)C1(C)CCN(Cc2ccc(OC)c3ccccc23)C1 (stereo not drawn) returned AMA1-RON2 inh 8%.
`COc1ccc(Cn2c3nc4ccccc4nc3c3c(=O)n(Cc4ccco4)cnc32)cc1` gave Pf growth 96h 1%, Pf growth 48h 9.3µM* and HCV inhibitor inconclusive.
`CN(CC(=O)Nc1ccc(F)cc1)C(=O)C1CCN(S(=O)(=O)c2ccc3c(c2)OCCO3)CC1` gave Pf growth 96h inconclusive, Pf growth 48h inconclusive, AMA1-RON2 inh -5% and HCV inhibitor inconclusive.
`Cc1ccc2[nH]c3c(=O)n(CC(=O)Nc4ccccc4N4CCN(C)CC4)ncc3c2c1` gave Pf growth 96h inconclusive, Pf growth 48h inconclusive, AMA1-RON2 inh 7% and HCV inhibitor inconclusive.
Screening CCOC(=O)N1CCC(N2C(=O)c3ccc(C(=O)NCc4ccc(F)cc4)cc3C2=O)CC1 returned Pf growth 96h -3%, Pf growth 48h 46%, AMA1-RON2 inh 6% and HCV inhibitor 1%.
`COc1ccc(C(=O)Nc2ccc(S(=O)(=O)N3CCCCC3C)cc2)c(OC)c1OC` (stereo not drawn) gave Pf growth 96h 24%, Pf growth 48h inconclusive, AMA1-RON2 inh -11% and HCV inhibitor 11µM*.
